Measurements as given in PubChem BioAssay (NCI).
The panel holds about 79,000 compounds, 15% with a hit somewhere; the sample as a whole holds those more often. Active and inactive are the calls of the source. Cut-off read from the data, not from the text of the source: active = growth inhibition above about 70%; inactive = the rest.

Legend:
[1] = NCI Yeast Anticancer Drug Screen. Data for the rad52 strain (AID 147);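 note: 0% = growth of vehicle-treated control cultures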; settings: S. cerevisiae rad52 mutant growth inhibition, stronger effect = higher value
How it was run: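 Growth of repair-deficient yeast cells was compared between compound-treated and vehicle-treated cultures to give percent inhibition.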

[2] = NCI Yeast Anticancer Drug Screen. Data for the rad50EPP+ strain (AID 151);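 note: 0% = growth of vehicle-treated control cultures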; settings: S. cerevisiae rad50 mutant strain, stronger effect = higher value
How it was run: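 Measured: growth inhibition of rad50EPP+ yeast. Reference: vehicle-treated controls. Screen uses strains with defined genetic alterations in DNA damage repair or cell cycle control.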

[3] = NCI Yeast Anticancer Drug Screen. Data for the mgt1 strain (AID 153); settings: S. cerevisiae mgt1 mutant growth inhibition, stronger effect = higher value
How it was run: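 Compounds were applied to mgt1 mutant yeast, and growth was then compared against vehicle-treated control cultures to give percent inhibition.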

[4] = NCI Yeast Anticancer Drug Screen. Data for the rad50 strain (AID 155);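 note: 0% = growth of vehicle-only cultures of the same strain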; settings: S. cerevisiae rad50 strain growth inhibition, stronger effect = higher value
How it was run: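 Growth of the mutant yeast was measured after compound exposure and referenced to vehicle-treated cultures.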

[5] = NCI Yeast Anticancer Drug Screen. Data for the mec2-1 strain (AID 157); settings: S. cerevisiae mec2-1 strain, stronger effect = higher value
How it was run: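 Compounds were applied to mec2-1 yeast cells. Their growth was then compared with that of vehicle-treated cultures to give growth inhibition.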

[6] = NCI Yeast Anticancer Drug Screen. Data for the rad14 strain (AID 159);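 note: 0% = growth of vehicle-treated control cultures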; settings: S. cerevisiae rad14 strain growth inhibition, stronger effect = higher value
How it was run: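 Here, inhibition of yeast growth was measured after compound exposure, using a strain with a genetic defect in DNA damage repair and vehicle-treated cultures as the reference.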

[7] = NCI Yeast Anticancer Drug Screen. Data for the sgs1 mgt1 strain (AID 161);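 note: 0% = growth of cultures given vehicle only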; settings: S. cerevisiae sgs1 mgt1 strain, stronger effect = higher value
How it was run: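 This yeast growth screen uses a strain with defined DNA-repair lesions; compound-treated growth is compared with vehicle-treated growth.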

[8] = NCI Yeast Anticancer Drug Screen. Data for the CLN2oe strain (AID 163);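 note: 0% = growth of vehicle-only control cultures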; settings: S. cerevisiae CLN2oe strain, stronger effect = higher value
How it was run: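 Cells of an engineered yeast line with disturbed cell-cycle regulation are treated with compound. Inhibition of growth is then calculated relative to the vehicle-treated reference.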

[9] = NCI Yeast Anticancer Drug Screen. Data for the cln2 rad14 strain (AID 165);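 note: 0% = growth equal to vehicle treated cultures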; settings: S. cerevisiae cln2 rad14 strain, stronger effect = higher value
How it was run: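 Strain: cln2 rad14 yeast, altered in cell cycle control and DNA damage repair. Read-out: growth inhibition vs vehicle.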

[10] = NCI Yeast Anticancer Drug Screen. Data for the bub3 strain (AID 167); settings: S. cerevisiae bub3 mutant strain, stronger effect = higher value
How it was run: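 Whole-cell yeast assay. The mutant strain was incubated with compounds, and growth inhibition was determined by comparison with vehicle-treated cells.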

[11] = NCI Yeast Anticancer Drug Screen. Data for the wt2 strain (AID 169);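 note: 0% = growth of vehicle-treated yeast cultures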; settings: S. cerevisiae wt2 strain growth inhibition, stronger effect = higher value
How it was run: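 Growth of compound-treated yeast is measured and expressed as inhibition relative to vehicle-only controls.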

[12] = NCI Yeast Anticancer Drug Screen. Data for the mlh1 strain (AID 171);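 note: 0% = growth of vehicle-treated control cultures of the same strain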; settings: S. cerevisiae mlh1 strain growth inhibition, stronger effect = higher value
How it was run: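 Test agents were incubated with yeast bearing a defined DNA damage repair or cell cycle control alteration; values are growth inhibition normalised to vehicle-treated cultures.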

[13] = NCI Yeast Anticancer Drug Screen. Data for the sgs1 strain (AID 173);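 note: 0% = growth of vehicle-only control cultures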; settings: S. cerevisiae sgs1 mutant, stronger effect = higher value
How it was run: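 Strain with an altered DNA repair or cell cycle pathway exposed to compound. Growth then measured. Value = inhibition versus vehicle control.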

[14] = NCI Yeast Anticancer Drug Screen. Data for the mlh1 rad18 strain (AID 175); settings: S. cerevisiae mlh1 rad18 strain growth inhibition, stronger effect = higher value
How it was run: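 A repair-deficient yeast strain is exposed to test compound, and growth is scored relative to vehicle-treated controls.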

[15] = NCI Yeast Anticancer Drug Screen. Data for the rad18 strain (AID 177); settings: S. cerevisiae rad18 mutant growth inhibition, stronger effect = higher value
How it was run: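 DNA-repair-defective yeast; compound treatment; growth inhibition scored against vehicle.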

[16] = at 5.0 µM (retest, dose inferred, filed as 0.5)
[17] = at 50.0 µM (retest, dose inferred, filed as 5.0)

Measured: growth inhibition

[N-]=[N+]=C1C(Cl)=C(Cl)C(Cl)=C1Cl
inactive: [1]; at 1.2 µM -1% | [1]; at 3.7 µM 17% | [1]; at 11.0 µM 63% | [2]; at 1.2 µM 1% | [2]; at 3.7 µM 6% | [2]; at 11.0 µM 32% | [3]; at 1.2 µM -1% | [3]; at 3.7 µM -1% | [3]; at 11.0 µM 46% | [4]; at 1.2 µM 6% | [4]; at 3.7 µM 8% | [4]; [16] 62% | [4]; at 11.0 µM 65% | [5]; at 1.2 µM 1% | [5]; at 3.7 µM 2% | [5]; [16] 15% | [5]; at 11.0 µM 59% | [6]; at 1.2 µM 1% | [6]; at 3.7 µM 5% | [6]; at 11.0 µM 44% | [7]; [16] 20% | [8]; at 1.2 µM -2% | [8]; at 3.7 µM 2% | [8]; at 11.0 µM 50% | [9]; [16] -6% | [10]; at 1.2 µM -8% | [10]; at 3.7 µM 1% | [10]; [16] 11% | [10]; at 11.0 µM 62% | [11]; at 1.2 µM 0% | [11]; at 3.7 µM 0% | [11]; at 11.0 µM 48% | [12]; at 1.2 µM 6% | [12]; at 3.7 µM -1% | [12]; at 11.0 µM 48% | [13]; at 1.2 µM -1% | [13]; at 3.7 µM 19% | [13]; at 11.0 µM 64% | [14]; [16] 33% | [15]; at 1.2 µM 3% | [15]; at 3.7 µM 13% | [15]; at 11.0 µM 62%
active: [1]; at 33.0 µM 99% | [1]; at 100.0 µM 99% | [2]; at 33.0 µM 83% | [2]; at 100.0 µM 98% | [3]; at 33.0 µM 95% | [3]; at 100.0 µM 99% | [4]; at 33.0 µM 99% | [4]; [17] 96% | [4]; at 50.0 µM 99% | [4]; at 100.0 µM 99% | [5]; at 33.0 µM 99% | [5]; [17] 98% | [5]; at 50.0 µM 99.5% | [5]; at 100.0 µM 99% | [6]; at 33.0 µM 99% | [6]; at 100.0 µM 99% | [7]; [17] 95% | [7]; at 50.0 µM 99.2% | [8]; at 33.0 µM 99% | [8]; at 100.0 µM 99% | [9]; [17] 97% | [9]; at 50.0 µM 98.8% | [10]; at 33.0 µM 98% | [10]; [17] 97% | [10]; at 50.0 µM 99% | [10]; at 100.0 µM 99% | [11]; at 33.0 µM 99% | [11]; at 100.0 µM 99% | [12]; at 33.0 µM 99% | [12]; at 100.0 µM 99% | [13]; at 33.0 µM 99% | [13]; at 100.0 µM 99% | [14]; [17] 97% | [14]; at 50.0 µM 99.1% | [15]; at 33.0 µM 98% | [15]; at 100.0 µM 99%

[O-][n+]1c2cccc(O)c2[n+]([O-])c2cccc(O)c21
active: [1]; at 11.0 µM 89% | [1]; at 33.0 µM 93% | [1]; at 100.0 µM 95% | [2]; at 11.0 µM 89% | [2]; at 33.0 µM 94% | [2]; at 100.0 µM 96% | [4]; at 11.0 µM 85% | [4]; at 33.0 µM 92% | [4]; [17] 95% | [4]; at 50.0 µM 86.4% | [4]; at 100.0 µM 95% | [5]; [17] 80% | [7]; [17] 81% | [9]; [17] 94% | [9]; at 50.0 µM 82.8% | [10]; [17] 72% | [14]; [17] 94% | [15]; at 3.7 µM 75% | [15]; at 11.0 µM 92% | [15]; at 33.0 µM 94% | [15]; at 100.0 µM 94%
inactive: [1]; at 1.2 µM 23% | [1]; at 3.7 µM 57% | [2]; at 1.2 µM 25% | [2]; at 3.7 µM 63% | [4]; at 1.2 µM 24% | [4]; at 3.7 µM 55% | [4]; [16] 15% | [5]; at 1.2 µM 3% | [5]; at 3.7 µM 9% | [5]; [16] 15% | [5]; at 11.0 µM 18% | [5]; at 33.0 µM 26% | [5]; at 50.0 µM 35.8% | [5]; at 100.0 µM 46% | [6]; at 1.2 µM 2% | [6]; at 3.7 µM 23% | [6]; at 11.0 µM 12% | [6]; at 33.0 µM 20% | [6]; at 100.0 µM 38% | [7]; [16] 6% | [7]; at 50.0 µM 35% | [8]; at 1.2 µM 0% | [8]; at 3.7 µM 0% | [8]; at 11.0 µM 3% | [8]; at 33.0 µM 11% | [8]; at 100.0 µM 11% | [9]; [16] 65% | [10]; at 1.2 µM 4% | [10]; at 3.7 µM 3% | [10]; [16] 0% | [10]; at 11.0 µM 0% | [10]; at 33.0 µM 3% | [10]; at 50.0 µM 42.8% | [10]; at 100.0 µM 1% | [11]; at 1.2 µM 2% | [11]; at 3.7 µM 5% | [11]; at 11.0 µM 11% | [11]; at 33.0 µM 12% | [11]; at 100.0 µM 24% | [12]; at 1.2 µM 3% | [12]; at 3.7 µM 0% | [12]; at 11.0 µM 11% | [12]; at 33.0 µM 18% | [12]; at 100.0 µM 44% | [13]; at 1.2 µM 6% | [13]; at 3.7 µM 14% | [13]; at 11.0 µM 31% | [13]; at 33.0 µM 46% | [13]; at 100.0 µM 66% | [14]; [16] -7% | [14]; at 50.0 µM 57.2% | [15]; at 1.2 µM 31%
